Calls of active or inactive are those of the source.
Tests used:
[1] = binders of probe aFSTL3 on microarray, primary screen, stem cell growth factor project, biochemical, small-molecule microarray, fluorescence 635/667 (AID 1064); conditions: higher = more signal;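 note: measures binding of the biotinylated anti-FSTL3 antibody to printed compounds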
[2] = binders from COS7 lysate, DM2A8 probe, primary screen, torsin A project, cell lysate, small-molecule microarray, fluorescence 635/667 (AID 1065); conditions: higher = more signal, COS7 lysate expressing mutant human TOR1A
[3] = binders of probe aFGF2 on microarray, primary screen, stem cell growth factor project, biochemical, small-molecule microarray, fluorescence 635/667 (AID 1067); conditions: higher = more signal;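 note: measures binding of biotinylated aFGF2 protein to printed compounds on slides; z-score merges feature fluorescence and signal-to-noise across triplicate slides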
[4] = binders of probe aFGF10 on microarray, primary screen, stem cell growth factor project, biochemical, small-molecule microarray, fluorescence 635/667 (AID 1071); conditions: higher = more signal;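 note: score merges 667 nm spot intensity and signal to noise from triplicate slides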
[5] = molecular target: Neurogenic locus notch homolog protein 2 (Homo sapiens) (UniProt Q04721); assay: Notch2 binders on small-molecule microarrays, primary screen, biochemical, small-molecule microarray, 635 nm fluorescence, stem cell growth factors (AID 1073); conditions: Notch2 binding, higher = more signal
Neurogenic locus notch homolog protein 2 (Homo sapiens), sequence (Q04721 whole entry, looked up, canonical isoform): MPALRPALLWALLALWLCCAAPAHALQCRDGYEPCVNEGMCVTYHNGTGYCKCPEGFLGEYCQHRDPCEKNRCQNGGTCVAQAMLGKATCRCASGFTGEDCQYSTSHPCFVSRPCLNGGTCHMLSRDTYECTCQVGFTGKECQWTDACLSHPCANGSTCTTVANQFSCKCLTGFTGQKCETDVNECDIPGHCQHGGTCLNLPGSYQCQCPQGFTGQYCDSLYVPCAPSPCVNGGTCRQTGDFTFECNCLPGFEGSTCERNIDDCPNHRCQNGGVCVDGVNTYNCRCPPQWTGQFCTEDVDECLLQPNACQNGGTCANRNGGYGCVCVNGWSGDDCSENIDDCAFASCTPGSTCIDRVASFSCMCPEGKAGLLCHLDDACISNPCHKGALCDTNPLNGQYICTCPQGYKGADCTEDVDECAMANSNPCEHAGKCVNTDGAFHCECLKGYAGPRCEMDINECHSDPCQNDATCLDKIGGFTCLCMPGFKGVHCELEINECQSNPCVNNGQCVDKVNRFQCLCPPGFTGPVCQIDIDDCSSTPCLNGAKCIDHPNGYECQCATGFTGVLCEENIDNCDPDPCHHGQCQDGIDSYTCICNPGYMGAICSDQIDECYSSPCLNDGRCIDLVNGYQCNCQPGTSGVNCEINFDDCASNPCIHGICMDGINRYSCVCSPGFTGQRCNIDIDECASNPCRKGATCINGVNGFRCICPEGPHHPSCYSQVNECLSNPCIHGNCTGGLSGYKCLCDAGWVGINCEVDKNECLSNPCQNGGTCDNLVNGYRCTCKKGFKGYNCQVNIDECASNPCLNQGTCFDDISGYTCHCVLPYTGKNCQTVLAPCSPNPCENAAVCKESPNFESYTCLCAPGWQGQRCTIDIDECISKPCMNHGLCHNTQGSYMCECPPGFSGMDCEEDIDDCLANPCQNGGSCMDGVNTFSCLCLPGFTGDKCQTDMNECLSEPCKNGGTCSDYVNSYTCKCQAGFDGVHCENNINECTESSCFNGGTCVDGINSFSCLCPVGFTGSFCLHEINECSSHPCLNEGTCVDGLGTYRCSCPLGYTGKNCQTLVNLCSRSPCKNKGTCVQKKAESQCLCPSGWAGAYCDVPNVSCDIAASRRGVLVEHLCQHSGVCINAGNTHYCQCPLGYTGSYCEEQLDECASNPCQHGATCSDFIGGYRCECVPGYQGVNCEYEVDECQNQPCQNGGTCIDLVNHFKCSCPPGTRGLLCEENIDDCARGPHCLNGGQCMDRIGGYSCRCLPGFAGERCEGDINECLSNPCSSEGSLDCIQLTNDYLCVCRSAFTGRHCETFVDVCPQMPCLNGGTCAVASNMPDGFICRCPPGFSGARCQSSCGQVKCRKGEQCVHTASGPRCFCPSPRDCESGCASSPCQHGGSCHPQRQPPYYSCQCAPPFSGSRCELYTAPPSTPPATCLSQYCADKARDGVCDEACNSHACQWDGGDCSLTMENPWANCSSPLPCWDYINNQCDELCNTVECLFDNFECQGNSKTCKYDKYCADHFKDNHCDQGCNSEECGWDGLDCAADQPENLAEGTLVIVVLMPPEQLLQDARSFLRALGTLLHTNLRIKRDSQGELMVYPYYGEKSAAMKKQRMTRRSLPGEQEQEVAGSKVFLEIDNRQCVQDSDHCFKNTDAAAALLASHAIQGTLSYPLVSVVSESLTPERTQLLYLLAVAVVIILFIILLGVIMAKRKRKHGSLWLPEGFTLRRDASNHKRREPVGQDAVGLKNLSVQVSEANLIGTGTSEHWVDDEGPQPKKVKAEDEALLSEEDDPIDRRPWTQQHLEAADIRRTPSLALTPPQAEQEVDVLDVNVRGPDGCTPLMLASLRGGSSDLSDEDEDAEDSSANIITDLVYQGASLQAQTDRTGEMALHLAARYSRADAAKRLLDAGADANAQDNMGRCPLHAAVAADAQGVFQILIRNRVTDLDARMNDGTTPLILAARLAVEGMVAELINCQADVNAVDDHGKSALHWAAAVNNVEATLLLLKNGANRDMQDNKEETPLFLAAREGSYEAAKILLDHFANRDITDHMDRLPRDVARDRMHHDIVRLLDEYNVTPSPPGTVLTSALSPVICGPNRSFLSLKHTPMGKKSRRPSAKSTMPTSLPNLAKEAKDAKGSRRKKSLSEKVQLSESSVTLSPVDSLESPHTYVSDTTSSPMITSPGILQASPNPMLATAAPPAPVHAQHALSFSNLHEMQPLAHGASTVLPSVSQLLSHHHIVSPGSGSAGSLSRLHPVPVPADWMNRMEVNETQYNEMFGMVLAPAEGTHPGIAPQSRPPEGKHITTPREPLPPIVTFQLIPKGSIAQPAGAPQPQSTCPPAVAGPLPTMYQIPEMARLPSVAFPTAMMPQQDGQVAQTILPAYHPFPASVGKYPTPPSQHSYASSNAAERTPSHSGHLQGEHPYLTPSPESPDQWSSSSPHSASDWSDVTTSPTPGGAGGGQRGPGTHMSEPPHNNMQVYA

[6] = molecular target: Pro-neuregulin-1, membrane-bound isoform (Homo sapiens) (UniProt Q02297); assay: NRG1 binders on small-molecule microarrays, primary screen, psychiatric disease protein project, biochemical, small-molecule microarray, fluorescence 635/667 (AID 1075); conditions: NRG1 binding, 635 nm fluorescence, higher = more signal;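 note: score combines 667 nm spot fluorescence with signal to noise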
Pro-neuregulin-1, membrane-bound isoform (Homo sapiens), sequence (Q02297 whole entry, looked up, the tested form may be a part, canonical isoform): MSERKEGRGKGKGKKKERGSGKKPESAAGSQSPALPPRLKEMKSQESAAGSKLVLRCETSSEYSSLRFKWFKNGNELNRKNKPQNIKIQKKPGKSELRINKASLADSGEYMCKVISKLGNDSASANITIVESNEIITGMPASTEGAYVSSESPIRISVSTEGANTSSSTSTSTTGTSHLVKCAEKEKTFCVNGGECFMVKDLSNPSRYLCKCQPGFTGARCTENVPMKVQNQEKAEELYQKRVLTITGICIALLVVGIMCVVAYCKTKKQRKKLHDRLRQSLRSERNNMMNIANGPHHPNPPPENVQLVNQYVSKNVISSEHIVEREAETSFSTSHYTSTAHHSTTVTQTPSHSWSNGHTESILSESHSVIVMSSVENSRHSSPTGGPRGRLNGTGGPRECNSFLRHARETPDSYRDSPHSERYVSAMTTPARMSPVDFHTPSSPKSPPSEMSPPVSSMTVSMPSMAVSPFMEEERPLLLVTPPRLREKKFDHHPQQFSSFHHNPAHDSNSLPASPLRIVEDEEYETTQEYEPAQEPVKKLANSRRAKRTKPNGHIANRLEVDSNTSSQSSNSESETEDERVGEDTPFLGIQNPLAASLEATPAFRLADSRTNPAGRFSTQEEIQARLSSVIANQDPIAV

[7] = tested on: Neuregulin-1 EGF-like domain; assay: binders of neuregulin-1 EGF-like domain, primary screen, biochemical, small-molecule microarray, 635 nm fluorescence (AID 1081); conditions: small-molecule microarray binding, higher = more signal;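 note: binding of the protein to compounds printed on small-molecule microarray slides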
[8] = FRG1 promoter luciferase signal modulators, primary screen, FRG1 inhibition for FSHD, cell-based, C2C12 myotubes, firefly/Renilla luciferase, luminescence (AID 1084); conditions: higher = more signal, called active from +8 up or from −8 down
[9] = binders of probe aFST on microarray, primary screen, stem cell growth factor project, biochemical, small-molecule microarray, fluorescence 635/667 (AID 1086); conditions: higher = more signal;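 note: score merges 667 nm fluorescence with signal-to-noise of each printed compound spot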
[10] = binders of probe aHhip on microarray, primary screen, stem cell growth factor project, biochemical, small-molecule microarray, fluorescence 635/667 (AID 1087); conditions: higher = more signal;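 note: score merges spot fluorescence at 667nm with spot signal to noise ratio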
[11] = tested on: PRMT1 (protein arginine N-methyltransferase 1); assay: PRMT1 binders on small-molecule microarrays, primary screen, biochemical, small-molecule microarray, 635 nm fluorescence (AID 1088); conditions: small-molecule microarray binding, higher = more signal;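 note: binding of Prmt1 protein to compounds spotted on small-molecule microarray slides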
[12] = yeast growth modulation, basal conditions, primary screen, YJM789 clinical isolate, OD600, 24 h (AID 1089);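 note: growth of clinical yeast isolate S. cerevisiae YJM 789 seeded 1000 cells per well; test concentration not given here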; conditions: S. cerevisiae YJM789 growth, higher = more signal, called active from +8 up or from −8 down
[13] = fission yeast growth modulation, primary screen, strain 972, OD600, 24 h, no modulator (AID 1090);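 note: basal condition with compound alone and no growth modifier present; test concentration not given here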; conditions: S. pombe 972 growth, higher = more signal, called active from +8 up or from −8 down
[14] = S. cerevisiae growth modulation with rapamycin, primary screen, strain BY4716, OD600, 96 h (AID 1091); conditions: higher = more signal, called active from +8 up or from −8 down; note: test concentration not given here
[15] = molecular target: Torsin-1A-interacting protein 2 (Homo sapiens) (UniProt Q8NFQ8); assay: LULL1 binders on small-molecule microarray, primary screen, cell lysate, human LULL1 lysate, 635/667 nm fluorescence (AID 1092); conditions: hLULL1 lysate binding, 635 nm fluorescence, higher = more signal;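 note: probe is lysate of COS7 cells overexpressing human LULL1; score merges per-feature 667 nm fluorescence with signal-to-noise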
Torsin-1A-interacting protein 2 (Homo sapiens), sequence (Q8NFQ8 whole entry, looked up): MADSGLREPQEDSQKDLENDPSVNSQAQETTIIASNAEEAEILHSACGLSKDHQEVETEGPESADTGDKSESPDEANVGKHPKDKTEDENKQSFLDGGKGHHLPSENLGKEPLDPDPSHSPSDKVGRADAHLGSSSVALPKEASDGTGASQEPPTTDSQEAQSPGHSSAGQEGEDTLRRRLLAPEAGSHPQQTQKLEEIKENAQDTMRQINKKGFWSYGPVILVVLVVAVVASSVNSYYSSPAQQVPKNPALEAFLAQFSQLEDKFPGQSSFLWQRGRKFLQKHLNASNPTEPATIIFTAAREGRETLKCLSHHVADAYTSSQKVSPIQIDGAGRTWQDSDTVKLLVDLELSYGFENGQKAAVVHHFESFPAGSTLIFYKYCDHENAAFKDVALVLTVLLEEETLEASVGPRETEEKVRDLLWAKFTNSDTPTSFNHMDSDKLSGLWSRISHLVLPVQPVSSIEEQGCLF

[16] = E. coli growth modulation, two-sided OD650, primary screen, E. coli filamentation project, strain DRC41, 24 h (AID 1093); conditions: OD650, 24 h, higher = more signal, called active from +8 up or from −8 down;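 note: MC1000 strain lacking acrAB efflux and sulA so SOS filamentation is blocked; test concentration not given here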
[17] = small-molecule microarray binders of probe aLefty2, primary screen, biochemical, biotinylated probe, 635/667 nm fluorescence (AID 1094); conditions: higher = more signal;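 note: score merges spot fluorescence near 667 nm with spot signal-to-noise ratio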
[18] = tested on: Noggin (protein binding on small-molecule microarray); assay: Noggin binders on small-molecule microarray, primary screen, biochemical, 635/667 nm fluorescence (AID 1095); conditions: 635 nm fluorescence, higher = more signal;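 note: score merges 667 nm feature fluorescence with signal to noise over triplicate slides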
[19] = molecular target: Neurogenic locus notch homolog protein 3 (Homo sapiens) (UniProt Q9UM47); assay: NOTCH3 binders on small-molecule microarray, primary screen, biochemical, 635/667 nm fluorescence (AID 1096); conditions: NOTCH3 binding, 635 nm fluorescence, higher = more signal
[20] = small-molecule microarray binders of probe aEGFR, primary screen, biochemical, biotinylated probe, 635/667 nm fluorescence (AID 1097); conditions: higher = more signal;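 note: probe is a biotinylated anti-EGFR antibody binding compounds printed on slides; score combines fluorescence near 667 nm and signal to noise of each spot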

| SMILES | composite z-score [1] | composite z-score [2] | composite z-score [3] | composite z-score [4] | composite z-score [5] | composite z-score [6] | composite z-score [7] | z-score [8] | composite z-score [9] | composite z-score [10] | composite z-score [11] | z-score [12] | z-score [13] | z-score [14] | composite z-score [15] | z-score [16] | composite z-score [17] | composite z-score [18] | composite z-score [19] | composite z-score [20] |
| --- | --- | --- | --- | --- | --- | --- | --- | --- | --- | --- | --- | --- | --- | --- | --- | --- | --- | --- | --- | --- |
| CN(C)C(=O)[C@]1(Cc2ccccc2)N=C(c2ccc(OCCCO)cc2)O[C@@H]1c1ccccc1 | -0.129 | 0.984 | 0.0376 | 1.08 | 1.46 | 1.78 | 1.28 | -0.306 (inactive) | 0.952 | 0.127 | 1.52 | 0.0608 (inactive) | -3.66 (inactive) | -0.344 (inactive) | 3.52 | -0.465 (inactive) | 0.0735 | 0.372 | 0.771 | -0.0157 |
| COCCCN1C(=O)[C@@]2(Cc3ccccc31)c1ccccc1C(=O)N(Cc1ccccc1OC)[C@H]2c1ccc(CO)cc1 | 0.303 | -0.457 | -0.122 | -0.279 | -0.228 | 0.731 | -0.944 | -0.193 (inactive) | 0.023 | -0.181 | 0.727 | -1.14 (inactive) | -0.2 (inactive) | -1.33 (inactive) | 1.04 | 0.258 (inactive) | 0.0224 | -0.913 | -0.274 | -0.108 |
| C=CCN1C(=O)[C@]2(O[C@H](CCn3cc([C@H](O)c4ccccc4)nn3)[C@@H]([Si](C)(C)c3ccc(OC)cc3)[C@@H]2C)c2cc(N3C(=O)c4cccc5cccc3c45)ccc21 | -0.144 | -0.111 | -0.085 | 0.73 | -0.0893 | 1.07 | 0.76 | -1.84 (inactive) | -0.516 | -0.256 | 0.755 | -0.055 (inactive) | 1.06 (inactive) | 1.21 (inactive) | 0.6 | 0.374 (inactive) | -0.217 | 0.624 | 0.232 | -0.28 |
| [N-]=[N+]=NCc1ccccc1C[C@]1(C(=O)N2CCCCC2)N=C(c2ccc(OCCCO)cc2)O[C@H]1c1ccccc1 | 0.393 | 0.449 | -0.0165 | 0.39 | 1.07 | 0.618 | 0.849 | -4.27 (inactive) | 0.485 | 0.0722 | 0.762 | 0.202 (inactive) | -1.1 (inactive) | 22.5 (active) | 2.46 | 1.31 (inactive) | 0.124 | 0.0914 | 0.344 | -0.125 |
| NC(=O)[C@@]1(CCS(=O)(=O)c2ccccc2)COC(c2ccc(OCCCO)cc2)=N1 | 0.615 | 0.0735 | 0.0777 | 0.0833 | 0.963 | 1.78 | 0.832 | -0.429 (inactive) | 0.194 | -0.112 | -0.617 | -0.0133 (inactive) | -0.213 (inactive) | 0.0084 (inactive) | 1.28 | 0.817 (inactive) | 0.158 | -0.0167 | -0.57 | -0.0826 |

Source: PubChem BioAssay
